Data from PubChem BioAssay AID504339 (National Center for Advancing Translational Sciences (NCATS), 2011).
The whole screen tested about 390,000 compounds, of which about 17,000 (4.4%) were called active. A call without a number means that no potency is given here. Roughly 8% stayed inconclusive and do not appear here. This excerpt belongs to a sample that is enriched for actives. A number with no mark means an inactive call. The call rests on the fitted dose curve; in most records, active means well fitted inhibition curve with a large enough effect; inconclusive means small, poorly fitted or top-dose-only effect; inactive means no such curve, though single readings can be large or run the other way.

Target: Lysine-specific demethylase 4A (Homo sapiens) (UniProt O75164)
Experiment: qHTS Assay for Inhibitors of JMJD2A-Tudor Domain; further: nearly all actives have a fitted effect of over 50% in size
Conditions: AlphaScreen JMJD2A-Tudor / H3K4me3 peptide binding; series mostly up to 114 µM
Potency means the concentration at half of the fitted maximal effect.

Chain of Lysine-specific demethylase 4A (Homo sapiens) (O75164 whole entry, looked up, the tested form may be a part): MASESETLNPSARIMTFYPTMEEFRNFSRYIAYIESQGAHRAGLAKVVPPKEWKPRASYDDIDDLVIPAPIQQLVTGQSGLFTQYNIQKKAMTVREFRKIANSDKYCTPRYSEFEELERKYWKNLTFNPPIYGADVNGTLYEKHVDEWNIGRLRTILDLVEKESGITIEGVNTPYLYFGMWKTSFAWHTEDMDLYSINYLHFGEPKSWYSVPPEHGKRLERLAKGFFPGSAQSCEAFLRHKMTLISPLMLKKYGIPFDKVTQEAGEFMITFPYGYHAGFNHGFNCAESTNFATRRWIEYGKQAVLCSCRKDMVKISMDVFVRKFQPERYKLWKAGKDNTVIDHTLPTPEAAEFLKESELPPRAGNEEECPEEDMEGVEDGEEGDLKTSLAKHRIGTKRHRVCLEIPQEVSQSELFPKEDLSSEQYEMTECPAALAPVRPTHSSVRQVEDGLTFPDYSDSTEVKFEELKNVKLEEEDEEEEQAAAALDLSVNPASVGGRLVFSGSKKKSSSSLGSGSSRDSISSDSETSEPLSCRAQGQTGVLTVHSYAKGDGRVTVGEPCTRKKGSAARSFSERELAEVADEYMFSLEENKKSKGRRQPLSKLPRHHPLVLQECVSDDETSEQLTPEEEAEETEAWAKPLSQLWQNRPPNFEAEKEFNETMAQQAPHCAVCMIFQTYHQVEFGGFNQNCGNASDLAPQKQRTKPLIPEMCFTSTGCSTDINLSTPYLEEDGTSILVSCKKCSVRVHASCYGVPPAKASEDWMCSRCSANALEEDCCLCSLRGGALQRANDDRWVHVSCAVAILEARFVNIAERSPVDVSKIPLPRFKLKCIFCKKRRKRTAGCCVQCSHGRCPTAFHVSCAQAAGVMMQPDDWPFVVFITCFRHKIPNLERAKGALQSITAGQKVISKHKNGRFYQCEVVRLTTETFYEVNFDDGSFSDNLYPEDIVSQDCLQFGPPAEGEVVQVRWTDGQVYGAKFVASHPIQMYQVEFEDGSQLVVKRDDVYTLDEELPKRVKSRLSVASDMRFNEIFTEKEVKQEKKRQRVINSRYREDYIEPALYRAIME

Structure (SMILES) | Potency | activity change, negative = inhibition
N#Cc1c(N)sc2c1CCN(C(=O)OCc1ccccc1)C2 | 56.2 µM (active) | 
Cc1ccc(CNC(=O)CSc2c3c(nc4cc(Cl)ccc24)CCCC3)cc1 | inactive | 
COC(=O)c1ccc(C2C(C(=O)Nc3ccccc3)=C(C)Nc3nc4ccccc4n32)cc1 (stereo unspecified) | inactive | 
COc1ccccc1CN1CCN(Cc2cc(OC)c(OC)cc2OC)CC1 | 7.08 µM (active) | 
Cc1cc(=O)oc2cc(OCC(=O)N3CCN(c4ccc(F)cc4)CC3)c(Cl)cc12 | inactive | 
CCOc1cc(-c2nnc(SCC(=O)NC3CCCC3)nc2-c2ccc(OC)c(OCC)c2)ccc1OC | inactive | 
Cc1ccc(NC(=O)c2nc(S(=O)(=O)Cc3cccc(C)c3)ncc2Cl)cc1 | inactive | 
Cc1ccc(S(=O)(=O)N2CCN(S(=O)(=O)N3CCOCC3)CC2)cc1 | inactive | 
Cc1ccc2nc(/C(C#N)=C/c3ccccc3F)[nH]c2c1 | inactive | 
CCOc1ccc(-n2c(O)c(/C=N/Nc3nnc(C)c(=O)[nH]3)c3ccccc3c2=O)cc1 | 28.2 µM (active) | 
Cc1cccc(-c2nc(SCc3ccc(Br)cc3)n3[nH]c(=O)cc3n2)c1 | inactive | 
O=C(CN1CCN(C/C=C/c2ccccc2)CC1)Nc1ccc(F)cc1F | inactive | 
O=C(NCC(c1ccco1)S(=O)(=O)c1cccs1)c1ccc(F)cc1 (stereo unspecified) | inactive | 
CCCCC(=O)OC1=CN(Cc2ccccc2)S(=O)(=O)c2ccccc21 | inactive | 
CCOC(=O)C(Sc1ncc(C#N)c(N)n1)C(C)C (stereo unspecified) | 44.7 µM (active) | 
Cc1ccc(CNC(=O)CCNS(=O)(=O)c2ccc3c(c2)oc(=O)n3C)cc1 | inactive | 
COc1c(O)cc2oc(-c3ccc(O)c(O)c3)cc(=O)c2c1O | 31.6 µM (active) | 
Cc1nnc(SCC(=O)NNC(=O)c2ccc(Cl)cc2)n1CC1CCCO1 (stereo unspecified) | inactive | 
O=C(NCCCc1ccccc1)c1ccc2c(c1)sc1nc(-c3ccc(F)cc3)cn12 | inactive | 
O=C(c1ccc(S(=O)(=O)NCc2ccco2)cc1)N1CCN(c2ccccc2)CC1 | inactive | 
CCCS(=O)(=O)c1ncc(Cl)c(C(=O)Nc2scc(-c3ccccc3)c2C(=O)OCC)n1 | inactive | 

Structure (SMILES) | Potency | activity change, negative = inhibition
Cc1ccccc1NC(=O)c1cc(S(=O)(=O)Nc2cccc(C(=O)O)c2)ccc1Cl | inactive | 
Cc1cccc(N2CCN(C(=O)CCSCc3ccccc3F)CC2)c1C | inactive | 
O=C(CS(=O)(=O)c1cccc2nsnc12)N1CCN(c2cccc(Cl)c2)CC1 | inactive | 
COC(=O)c1ccc(NC(=O)c2cccc3c2C(=O)N(C2CCCCC2)C3)cc1 | inactive | 
O=C(CN1CCCCCC1)Nc1ccc(Br)cc1[N+](=O)[O-] | 44.7 µM (active) | 
O=C(NC(=S)Nc1cc(C(F)(F)F)ccc1N1CCOCC1)c1ccc(-c2cccc(Cl)c2)o1 | inactive | 
O=C(Nc1ccccc1)Oc1cccc2cccnc12 | 15.8 µM (active) | 
CCc1cnc2c(c1SCC(=O)N1CCC(C)CC1)c(=O)n(C)c(=O)n2C | inactive | 
Cc1ccccc1CN1C[C@@H]2C[C@@H](c3cn(C)nc3-c3ccccc3)N3CCC[C@@]23C1=O | 63.1 µM (active) | 
COc1ccc(/C=C/c2nc(C#N)c(NCc3ccc(F)cc3)o2)cc1OC | inactive | 
COC(=O)C1=C(c2ccccc2)c2ccccc2S(=O)(=O)N1CC(=O)Nc1ccccc1C(F)(F)F | inactive | 
COc1ccc(CN2C(=O)C(NC(=O)c3cccc(C)c3)(C(F)(F)F)N=C2c2ccccc2)cc1 (stereo unspecified) | inactive | 
COC(=O)c1scc(-c2ccccc2)c1S(=O)(=O)Nc1ccccc1 | inactive | 
Cc1c(Cl)cccc1NC(=O)C(=O)NCCc1csc2nc(-c3ccccc3F)nn12 | inactive | 
COc1cc(NC(=O)c2noc3c2CSc2ccccc2-3)cc(OC)c1OC | inactive | 
Cc1c(CC(=O)N2CCN(C(=O)C3COc4ccccc4O3)CC2)c(=O)oc2c(O)c(O)ccc12 (stereo unspecified) | 2.82 µM (active) | 
CCc1cc2c(cc3c(=O)n(CC(=O)N4CCN(c5cc(Cl)ccc5C)CC4)nc(CC)n32)s1 | inactive | 
CCOc1ccccc1N1CCN(C(=O)c2ccc3[nH]c(C)c(C)c3c2)CC1 | 56.2 µM (active) | 
COc1ccc(C(F)(F)F)cc1NC(=O)c1sc2nc(-c3cccs3)ccc2c1N | inactive | 
COC1=CC(=O)OC(c2ccc(OC)cc2)C1 (stereo unspecified) | inactive | 
Cc1c(CNC(C)c2ccccc2)c(C(=O)O)c(C)n1Cc1c(F)cccc1Cl (stereo unspecified) | inactive | 

Structure (SMILES) | Potency | activity change, negative = inhibition
O=C(NCCSc1ccccc1)c1ccco1 | inactive | 
COc1cc2c(cc1OC)C(c1ccccc1Br)NC(=O)C2 (stereo unspecified) | inactive | 
O=C(CN1CCN(c2ccc(F)cc2)CC1)Nc1cccc(C(F)(F)F)c1 | inactive | 
CC1=C(N2CCN(c3ncccn3)CC2)CCC1=O | inactive | 
COc1cccc(OC)c1OCCN1CCN(C(=O)c2ccco2)CC1 |  | -15% [at 57.1 µM]
COc1cc(C(=O)NCCS(=O)(=O)N2CCN(c3ccccc3)CC2)cc(OC)c1OC | inactive | 
c1ccc2c(CNn3cnnc3)cccc2c1 |  | 0% [at 11.4 µM]
CCCC(=O)C1=C(N(C)c2ccccc2)CC(C)(C)C(C(=O)OC)C1=O (stereo unspecified) | inactive | 
CCOc1cc(/C=N/NC(=O)c2cccc(S(=O)(=O)N3CCOCC3)c2)ccc1OCC(=O)N(C)C | inactive | 
COc1ccc(S(=O)(=O)NCc2cccn2Cc2cccc(C)c2)cc1 | inactive | 
O=C(CCC1CCCN(C(=O)Cc2ccc(F)cc2)C1)N1CCN(c2ccccn2)CC1 (stereo unspecified) | inactive | 
CCC(CC)NC(=O)/C=C/c1cccc([N+](=O)[O-])c1 | inactive | 
Cc1ccccc1CN1C[C@@H]2C[C@@H](c3ccc4nsnc4c3)N3CCC[C@@]23C1=O | inactive | 
Cc1ccc(C)c(S(=O)(=O)N2CC(=O)Nc3ccccc32)c1 | 79.4 µM (active) | 
C/C=C/c1ccc(OCCCCN2CCC(C)CC2)c(OC)c1 | 3.16 µM (active) | 
Cc1ccc(C)c(NC(=O)C2CC(=O)N(C(C)C)C2)c1 (stereo unspecified) | inactive | 
O=C(NCCCNCc1ccccc1)c1ccc(/C=N/O)nc1 | 7.94 µM (active) | 
CCOc1cc(C2C(C(=O)c3ccco3)=C(O)C(=O)N2Cc2ccccc2)ccc1O (stereo unspecified) | inactive | 
COc1cccc(-c2cc(C(=O)Nc3ccc(C)cc3)[nH]n2)c1 | inactive | 
